RMI FANCM FP: disruptors of RMI1/RMI2 association with MM2 peptide – biochemical, fluorescence polarization, human, primary screen. RMI core complex (RMI1/RMI2) binding to FANCM MM2 peptide, human. FP signal (polarization) at 33 µM. RMI core complex with F-MM2 peptide; active compounds read low. AID 1159607, 2016. 70,000 tested, 0.58% active; in the data active = FP signal below about 40
An asterisk follows results filed as active; ! = a repeat was not active. This is one part of a sample in which hits are shown more often than they occur.

SMILES | RMI FANCM FP
O=C(Nc1ccc(Br)cc1C(=O)c1ccccc1Cl)c1ccno1 | 53
CC(C)(C)c1csc(CN2CCN(C(=O)Cc3ccc(Cl)cc3)CC2)n1 | 60
O=C(CN1C(=O)CCC1=O)C(=O)Nc1ccc(Br)cc1C(=O)c1ccccc1Cl | 50
COc1ccc2c(c1)[nH]c1c(C)nccc12 | 67
N[C@@H](CCl)C(=O)O | 52
C[C@H](Cc1ccc2c(c1)OC(C(=O)O)(C(=O)O)O2)NC[C@H](O)c1cccc(Cl)c1 | 47
CN(C)C(=O)Oc1cc(C(F)(F)F)nc(C2CC2)n1 | 60
CC(=O)O[C@H]1CC[C@@]2(C)C(=CC[C@@H]3[C@@H]2CC[C@]2(C)C(=O)CC[C@@H]32)C1 | 9*
CCc1ccc(C=C(C#N)C#N)cc1 | 61
Cn1nnc2c(N3CC4CC(C3)c3cccc(=O)n3C4)ncnc21 (stereo not given) | 51
C[C@]12CC[C@H](O)CC1=CC[C@@H]1[C@@H]2CC[C@@]2(C)[C@H]1CC[C@]2(C)O | 55
CC(N)Cc1ccc(O)cc1 (stereo not given) | 63
CCOc1ccc(Br)cc1C=C1C(=O)NC(=S)NC1=O | 55
CC(CO)NC(=O)C1C=C2c3cccc4[nH]cc(c34)C[C@H]2N(C)C1 (stereo not given in full) | 42
NC1=NC(=O)C(c2ccccc2)O1 (stereo not given) | 17*
CCn1nccc1C(=O)Nc1ccc(Cl)cc1C(=O)c1ccccc1 | 67
Cc1nc2ccc(NC(=O)CC3CCCC3)cc2c(=O)n1-c1ccc(F)cc1 | 60
CC(=O)O[C@@H]1CC[C@]2(C)C3CC[C@]4(C)C(=O)CCC4C3CC[C@H]2C1 (stereo not given in full) | 64
COc1c(CC=C(C)C)c2c(c3oc(=O)c(-c4ccc(O)cc4)c(O)c13)C=CC(C)(C)O2 | 13*
C[C@H]1C2Cc3ccc(O)cc3[C@@]1(C)CCN2CC1CC1 | 54
CC(C)=CCCC1(C)C=Cc2c(O)c3c(c(CC=C(C)C)c2O1)OC12C(=CC4CC1C(C)(C)OC2(C/C=C(/C)C(=O)O)C4=O)C3=O (stereo not given) | 56
CC(=O)c1cccc(NC(=O)c2cccn(Cc3ccccc3C)c2=O)c1 | 63
CC(Cc1ccc(O)cc1)NCC(O)c1cc(O)cc(O)c1 (stereo not given) | -13*!
CC(C)=C1CC2C3CCC4CCCCC4(C)C3CCC2(C)C1O (stereo not given) | 65
Cc1ccc(CN2CCNCC2CCO)cc1 (stereo not given) | 63
N#CC(C#N)=Cc1ccc(-c2ccccc2)cc1 | 54
O=C(/C=C/c1cccs1)C(=O)Nc1ccc(Br)cc1C(=O)c1ccccc1Cl | 30*
Cc1ccccc1Cn1cccc(C(=O)Nc2cccc(Cl)c2Cl)c1=O | 10*
O=C(COc1ccccc1F)N1CCN(Cc2nc(-c3ccc(F)cc3)cs2)CC1 | 63
Clc1ccc(NCCN2CCOCC2)nn1 | 60

Screens deposited in PubChem BioAssay by Small Molecule Screening Facility, UW Madison.
